Our source for the composite z-score and z-score values is PubChem BioAssay.

The source made the active and inactive calls. Unless noted, no rule for the calls is given here.

Experiment [1] deals with Wnt5a (protein binding on small-molecule microarray). The experiment in a line: small molecules binding Wnt5a protein – biophysical, small-molecule microarray, 635/667 nm fluorescence, primary screen (AID 1142).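 Also: fluorescence read at 667 nm with signal to noise per printed feature.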 The following applies: 635 nm fluorescence, higher = more signal.
Experiment [2] can be described thus: ATP-based viability of Huh7 replicon cells – cell-based, CellTiter-Glo luminescence, basal, 48 h, cytotoxicity control for HCV replication inhibitor project, primary screen (AID 1143).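 Also: Huh7 hepatoma cells carrying a hepatitis C replication reporter with no stimulus; test concentration not given here.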 Conditions: higher = more signal, called active from +8 up or from −8 down.
Experiment [3] can be described thus: Pseudomonas biofilm growth suppression – PAO1 strain, BacTiter-Glo luminescence, LB-PBS, primary screen (AID 1144). Conditions: P. aeruginosa PAO1 biofilm, 12 h, higher = more signal.
Experiment [4] in a line: basal CRE-LacZ reporter activity in PC12 – cell-based, unstimulated, primary screen (AID 1145). The following applies: no forskolin, luminescence, 4.5 h, higher = more signal, called active from +8 up or from −8 down.
A short description of experiment [5]: forskolin-driven CRE-LacZ activity in PC12 – cell-based, CRE-LacZ reporter, forskolin-stimulated, primary screen (AID 1146).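 Also: PC12 cells with 6xCRE LacZ reporter stimulated by forskolin 10 µM; beta-galactosidase reporter signal reflecting CREB driven transcription.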 Conditions: luminescence, 4.5 h, higher = more signal, called active from +8 up or from −8 down.
In experiment [6] the target is Streptavidin (Streptomyces avidinii) (UniProt P22629). The experiment in a line: compounds binding control protein streptavidin – biophysical, small-molecule microarray, 635/667 nm fluorescence, artefact control for SMM compound annotation, primary screen (AID 1147).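 Also: signal reflects streptavidin binding to arrayed compounds as a control protein.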 Conditions: higher = more signal.
Chain of Streptavidin (Streptomyces avidinii) (P22629 whole entry, looked up): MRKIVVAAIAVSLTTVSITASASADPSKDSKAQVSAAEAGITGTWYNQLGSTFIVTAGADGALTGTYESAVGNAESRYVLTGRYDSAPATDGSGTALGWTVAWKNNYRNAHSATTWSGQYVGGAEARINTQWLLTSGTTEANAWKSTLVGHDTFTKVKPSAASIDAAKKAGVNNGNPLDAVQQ
Experiment [7] in a line: probe aInhba binding on compound microarray – biochemical, small-molecule microarray, 635/667 nm fluorescence, primary screen (AID 1148).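 Also: score merges 667nm spot fluorescence with signal-to-noise for antibody binding to printed compounds.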 The following applies: higher = more signal.
For experiment [8], the target named is Torsin-1A (Homo sapiens) (UniProt O14656). Put plainly: TOR1A wild-type binding on microarray – cell lysate, small-molecule microarray, lysate, 635/667 nm, primary screen (AID 1149). Conditions: COS7 hTOR1A-WT lysate, 635 nm fluorescence, higher = more signal.
Chain of Torsin-1A (Homo sapiens) (O14656 whole entry, looked up): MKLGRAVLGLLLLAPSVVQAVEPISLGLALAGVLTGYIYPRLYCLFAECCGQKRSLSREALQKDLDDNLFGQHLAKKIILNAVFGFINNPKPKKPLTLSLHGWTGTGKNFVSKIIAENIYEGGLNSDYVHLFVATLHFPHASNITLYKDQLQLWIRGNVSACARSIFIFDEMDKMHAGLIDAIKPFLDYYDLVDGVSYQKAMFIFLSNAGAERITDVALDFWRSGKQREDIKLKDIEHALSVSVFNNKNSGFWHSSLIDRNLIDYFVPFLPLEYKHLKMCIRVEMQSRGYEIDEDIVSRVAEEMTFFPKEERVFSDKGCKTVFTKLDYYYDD
For experiment [9] the target is unchanged. The experiment in a line: torsin A mutant lysate binding on microarrays – cell lysate, small-molecule microarray, COS7 lysate, 635/667 nm fluorescence, primary screen (AID 1150).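 Also: score pools 667 nm emission and signal to noise measuring lysate protein binding.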 Conditions: COS7 hTOR1A mutant lysate, 635 nm fluorescence, higher = more signal.
For experiment [10], the system named is Sonic hedgehog protein (Shh). The experiment in a line: Sonic hedgehog microarray binding compounds – biochemical, small-molecule microarray, 635/667 nm fluorescence, primary screen (AID 1151).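 Also: Shh protein binding to compounds spotted on small-molecule microarray slides; score combines spot fluorescence intensity with signal-to-noise across triplicate slides.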 The following applies: 635 nm fluorescence, higher = more signal.

On to `COCCOC(=O)N1C(=O)[C@@]2(c3cc(C#Cc4ccc(OC)cc4)ccc31)[C@H](c1ccccc1OCCO)N1[C@H](c3ccccc3)[C@H](c3ccccc3)OC(=O)[C@H]1[C@@H]2C(=O)N1CCCCCCC1`, for which the composite z-score in experiment [1] is 1.28; in [6], 2.64; in experiment [7], 1.56; with Torsin-1A (Homo sapiens) [8], 2.72; with Torsin-1A (Homo sapiens) [9], 2.09; in experiment [10] it was 2.04. Also, the z-score in experiment [2] is -4.35 (inactive); in experiment [3], -2.23 (inactive); in experiment [4] it was -1.42 (inactive); in experiment [5], -0.693 (inactive).

Turning to `O=c1n(-c2ccccc2)c(=O)n2n1CC(COc1ccccc1)=C([C@H](O)CCc1ccccc1)[C@@H]2CO`, the composite z-score in experiment [1] was -0.0748; in experiment [6], -0.275; in [7] it was -0.0618; with Torsin-1A (Homo sapiens) [8], 0.8; with Torsin-1A (Homo sapiens) [9], -0.119; in [10], 0.426. Also, the z-score in experiment [2] is -2.16 (inactive); in [3] it was -0.496 (inactive); in experiment [4], 1.49 (inactive); in [5] it was -0.373 (inactive).

`[N-]=[N+]=Nc1ccccc1[C@@H]1OC(c2ccc(OCCCO)cc2)=N[C@]1(Cc1ccccc1)C(=O)NCC(O)CO` (stereo not given in full): the composite z-score in experiment [1] is 0.951; in [6] it was 1.34; in experiment [7], 0.572; with Torsin-1A (Homo sapiens) [8], 0.436; with Torsin-1A (Homo sapiens) [9], 1.47; in experiment [10], -0.231. In addition, the z-score in [2] is -3 (inactive); in experiment [3] it was 0.255 (inactive); in experiment [4], 0.834 (inactive); in experiment [5] it was -1.8 (inactive).

On to `Cc1ccc(S[C@]2(C(=O)O)CC(=O)N(C3Cc4ccccc4C3)[C@@H]2c2ccc(CO)cc2)cc1`, for which the composite z-score is -0.127 in [1]; -0.395 in experiment [6]; 0.0018 in [7]; 0.794 in the experiment with Torsin-1A (Homo sapiens) [8]; 0.431 with Torsin-1A (Homo sapiens) [9]; -0.3 in [10]. In addition, the z-score in experiment [2] is 0.121 (inactive); in experiment [3], 0.0572 (inactive); in experiment [4], 0.001 (inactive); in [5], 0.629 (inactive).

`CCCC[C@@H]1C[C@H]1[C@@H](NC(=O)c1ccccc1)c1ccc(C(F)(F)F)cc1`: the composite z-score is -0.547 in [1]; 0.056 in [6]; -0.143 in [7]; -1.15 with Torsin-1A (Homo sapiens) [8]; -0.349 in the experiment with Torsin-1A (Homo sapiens) [9]; -1.85 in experiment [10]. The z-score was 0.085 (inactive) in experiment [2], 0.401 (inactive) in [3], -0.572 (inactive) in [4] and 0.24 (inactive) in experiment [5].

In the case of `COCCOC(=O)N1C(=O)[C@@]2(c3cc(C#CCNC(N)=O)ccc31)[C@H](C(=O)N1CCc3cc(OC)c(OC)cc3C1)[C@H]1C(=O)O[C@H](c3ccccc3)[C@H](c3ccccc3)N1[C@@H]2c1ccccc1OCCO`, the composite z-score in [1] was determined as 0.358; in experiment [6] it was 0.639; in experiment [7], 0.0301; with Torsin-1A (Homo sapiens) [8] it was 0.969; with Torsin-1A (Homo sapiens) [9], 0.498; in [10], 1.81. The z-score was -2.32 (inactive) in experiment [2], -0.772 (inactive) in [3], 0.0776 (inactive) in experiment [4] and -0.979 (inactive) in experiment [5].

In the case of `CCOC(=O)C1=CC[C@@H](c2ccccc2C(F)(F)F)N(S(=O)(=O)c2ccc(C)cc2)[C@H]1c1ccc(C#N)cc1`, the composite z-score in experiment [1] was 0.125; in experiment [6], 1.11; in experiment [7] it was 0.367; with Torsin-1A (Homo sapiens) [8] it was 0.502; with Torsin-1A (Homo sapiens) [9], 0.512; in [10], 0.494. The z-score in experiment [2] is -1.96 (inactive); in experiment [3], -0.29 (inactive); in experiment [4] it was -0.676 (inactive); in [5], 0.465 (inactive).

Turning to `C=CCC(OC(C)=O)[C@@H]1[C@@H](N(Cc2ccc(-c3cccc(C(F)(F)F)c3)o2)C(=O)c2ccc(-c3ccccc3)cc2)c2cc(OCCCO)ccc2N1C(=O)c1ccc2ccccc2n1` (stereo not given in full), the composite z-score in experiment [1] was -0.0222; in experiment [6], 0.0257; in experiment [7], -0.0762; in the experiment with Torsin-1A (Homo sapiens) [8], -0.48; with Torsin-1A (Homo sapiens) [9], -0.0764; in experiment [10], 0.406. Besides, the z-score in experiment [2] is 0.0285 (inactive); in experiment [3] it was -0.171 (inactive); in experiment [4] it was 0.222 (inactive); in [5], 0.53 (inactive).

As for `C=CCNC(=O)[C@H]1[C@@H]2C(=O)O[C@@H](c3ccccc3)[C@@H](c3ccccc3)N2[C@@H](c2ccc(O)cc2)[C@]12C(=O)N(C(=O)OCCOC)c1ccccc12`, the composite z-score in experiment [1] was 0.381; in experiment [6] it was -0.0654; in experiment [7], 0.122; in the experiment with Torsin-1A (Homo sapiens) [8], 0.265; with Torsin-1A (Homo sapiens) [9], 1.02; in [10], 1.11. For the same molecule, the z-score in experiment [2] was -2.03 (inactive); in experiment [3], 0.309 (inactive); in experiment [4], 0.128 (inactive); in [5], 5.62 (inactive).

Consider `[N-]=[N+]=Nc1ccccc1C[C@]1(C(N)=O)N=C(c2ccc(OCCCO)cc2)O[C@H]1c1ccccc1N=[N+]=[N-]`, for which the composite z-score was 0.611 in experiment [1]; 1.22 in experiment [6]; 0.189 in [7]; 0.747 with Torsin-1A (Homo sapiens) [8]; 0.986 with Torsin-1A (Homo sapiens) [9]; -0.191 in experiment [10]. Further, the z-score is -4.95 (inactive) in experiment [2], -0.783 (inactive) in experiment [3], 1.6 (inactive) in experiment [4] and -1.25 (inactive) in experiment [5].

`C=C(COC)C(=O)CC[C@@H](OC(=O)c1cccnc1)c1ccc(OCCO)cc1`: the composite z-score is 1.71 in experiment [1]; -0.23 in experiment [6]; 0.0471 in experiment [7]; 0.889 with Torsin-1A (Homo sapiens) [8]; 0.321 with Torsin-1A (Homo sapiens) [9]; 1.54 in [10]. Also, the z-score is -7.08 (inactive) in experiment [2], 0.403 (inactive) in experiment [3], 5.67 (inactive) in experiment [4] and 0.0067 (inactive) in [5].

Take `Cc1cc(C)c(C(O)C2C=CC3C(=O)N(c4ccccc4)C(=O)C3N2Nc2ccc(C(C)C)cc2)c(C)c1` (stereo not given): the composite z-score is 0.704 in experiment [1]; 1.71 in experiment [6]; 0.375 in experiment [7]; 0.385 with Torsin-1A (Homo sapiens) [8]; 0.333 in the experiment with Torsin-1A (Homo sapiens) [9]; -0.297 in experiment [10]. Further, the z-score in experiment [2] is 0.366 (inactive); in experiment [3], -0.342 (inactive); in experiment [4] it was 0.629 (inactive); in experiment [5] it was 1.07 (inactive).

Turning to `C=C(/C(=C/C[C@H](OC(=O)c1ccncc1)c1ccc(CO)o1)c1cc(C(=O)OC)ccc1OC)C(C)C`, the composite z-score in experiment [1] was -0.0222; in experiment [6], -0.328; in experiment [7] it was 0.16; with Torsin-1A (Homo sapiens) [8] it was 1.3; with Torsin-1A (Homo sapiens) [9] it was 1.81; in [10] it was 1.36. Besides, the z-score in experiment [2] was -0.398 (inactive); in experiment [3] it was -0.742 (inactive); in [4], 0.621 (inactive); in [5] it was 0.953 (inactive).
